12-hLO inh – qHTS Assay for Inhibitors of 12-hLO (12-human lipoxygenase). actives 0.12% (n = 150,000). Potency, µM (top dose mostly 57.1 µM), for the others: at the top dose activity change, negative = inhibition, actives largely listed as inhibitors. purified 12-hLO, xylenol orange hydroperoxide absorbance; also: potency is read from the fitted curve at half-maximal effect; nearly all actives have a fitted effect of over 55% in size
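Xylenol orange chromogenic assay: hydroperoxide from 12hLO oxidises Fe(II), giving red-shifted Fe(III)-XO absorbance. Conditions: 150 nM enzyme, 40 uM arachidonic acid, 25 mM Hepes pH 7.0, 0.01% Triton X-100, 30 min, room temperature.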
HPGD inh – qHTS Assay for Inhibitors of HPGD (15-Hydroxyprostaglandin Dehydrogenase). Potency, µM, for the others: top-dose activity change, negative = inhibition, actives largely listed as inhibitors. 15-hydroxyprostaglandin dehydrogenase [NAD(+)] (Homo sapiens), P15428. AID 894, 2007. actives 4.3% (n = 150,000). purified HPGD, NADH fluorescence kinetic, PGE2 substrate; active = well fitted inhibition curve with a large enough effect, not every such curve was filed as active; inconclusive = small, poorly fitted or top-dose-only effect, or another doubt; inactive = no such curve, though single readings can be large or run the other way; also: potency is read from the fitted curve at half-maximal effect
Target sequence (P15428 whole entry, looked up): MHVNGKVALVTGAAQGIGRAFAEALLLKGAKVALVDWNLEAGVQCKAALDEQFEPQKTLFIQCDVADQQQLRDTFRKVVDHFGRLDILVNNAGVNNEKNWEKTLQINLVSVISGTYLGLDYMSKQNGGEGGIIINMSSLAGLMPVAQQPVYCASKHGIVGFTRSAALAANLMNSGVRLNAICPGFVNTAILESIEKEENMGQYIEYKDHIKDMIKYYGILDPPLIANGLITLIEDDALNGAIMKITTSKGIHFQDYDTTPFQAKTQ
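NADH formation kinetics: reaction with 30 uM PGE2 and 1 mM NAD+ (final), 20 nM enzyme, Tris-HCl pH 8 with Tween 20, after 15 min compound preincubation at room temperature. Fluorescence change, last versus first of five reads.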
PNC inhibitor – High Content Assay for Compounds that inhibit the Assembly of the Perinucleolar Compartment; PC3M PTB-GFP, PNC prevalence imaging, 16 h; hits give low values; activity change (PNC), negative = inhibition, % at 10 µM; actives 3.1% (n = 140,000);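 active = readout at or below -70, meaning at least 70% loss of cells showing the perinucleolar compartment, a nuclear body marking cancer cells; inconclusive = readout between -30 and a set limit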;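 also: plate controls were DMSO wells for no effect and camptothecin positive control wells for full effect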
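Read-out is percentage of cells bearing a perinucleolar compartment, from automated 20x imaging of fixed, Hoechst-stained PC3M PTB-GFP cells. Cells were seeded 4 h, then exposed 16 h to compound (23 nl of library stock) in duplicate plates.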
GLA inh pH 4.5 – qHTS Assay for Inhibitors of Human alpha-Galactosidase at pH 4.5 | purified enzyme, 4-MU-alpha-Gal fluorescence, pH 4.5 | 230,000 tested, under 10 active | activity change, negative = inhibition, % at 105 µM;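 also: 0% = full activity with enzyme and -100% = basal without enzyme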
Target sequence (P06280 whole entry, looked up): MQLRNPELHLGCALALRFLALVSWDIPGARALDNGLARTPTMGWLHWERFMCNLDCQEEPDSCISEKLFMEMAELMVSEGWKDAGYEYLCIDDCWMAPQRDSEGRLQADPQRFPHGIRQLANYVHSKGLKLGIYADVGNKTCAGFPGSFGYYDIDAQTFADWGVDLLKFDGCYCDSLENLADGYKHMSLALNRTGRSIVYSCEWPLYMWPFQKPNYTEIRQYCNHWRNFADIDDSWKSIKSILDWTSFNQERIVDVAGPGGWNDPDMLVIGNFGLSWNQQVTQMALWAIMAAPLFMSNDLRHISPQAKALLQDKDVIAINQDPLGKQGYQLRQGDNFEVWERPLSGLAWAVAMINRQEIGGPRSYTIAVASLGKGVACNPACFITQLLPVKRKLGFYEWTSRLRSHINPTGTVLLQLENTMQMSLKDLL
ALDH1A1 inh – qHTS Assay for Inhibitors of Aldehyde Dehydrogenase 1 (ALDH1A1); Potency, µM (titrated, usually from 75.3 µM), for inactives: top-dose activity, negative = inhibition, usual class: inhibitors; Purified ALDH1A1, NADH fluorescence, propionaldehyde substrate; actives 7.3% (n = 220,000); active = well fitted inhibition curve with a large enough effect, not every such curve was filed as active; inconclusive = small, poorly fitted or top-dose-only effect, or another doubt; inactive = no such curve, though single readings can be large or run the other way;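 also: potency is read from the fitted curve at half-maximal effect; plate controls were no enzyme wells and a reference inhibitor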
aGal spleen mod – qHTS Assay for Inhibitors and Activators of Human alpha-Galactosidase From Spleen Homogenate. Alpha-galactosidase A (Homo sapiens), P06280. Potency, µM (doses to about 80 µM), for the others: top-dose activity change, negative = inhibition, hits mostly inhibitors. human spleen homogenate, 4MU-alpha-Gal fluorescence, 40 min. actives 0.008% (n = 240,000);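 also: potency is read from the fitted curve at half-maximal effect; 0% = enzyme with vehicle and -100% = no enzyme basal signal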
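Spleen homogenate 1 ug + cpd (titration) + 4-MU-alpha-D-galactopyranoside 1 mM; 37C 40 min; 50 mM citrate/phosphate pH 5.0, 0.01% Tween-20; stop pH 10; fluorescence 365/440; AC50 via Hill.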
An asterisk follows results filed as active; ? = inconclusive; · = no result shown; [ ] = dose if it differs, or a comment. Rows were chosen to be rich in hits. Some 10% of all compounds tested hit in one or more screens of this group. Unless noted, calls follow the shape of the dose curve; as a rule, active = well fitted curve in the direction sought with a large enough effect; inconclusive = small, poorly fitted or top-dose-only effect, or another doubt; inactive = no such curve, though single readings can be large; an effect the other way counts as inactive or inconclusive. Unless noted, % is scaled to controls: 0 for no effect and ±100 for the full control effect.

SMILES | 12-hLO inh | HPGD inh | PNC inhibitor | GLA inh pH 4.5 | ALDH1A1 inh | aGal spleen mod
CC(=O)OC[C@H]1O[C@@H](ON=C(C)C)[C@H](OC(C)=O)[C@@H](OC(C)=O)[C@H]1OC(C)=O | · | · | · | · | 0.8%[13.5 µM] | -0.7%[17.5 µM]
CC(OC(=O)CNC(=O)c1ccccc1F)C(=O)Nc1nc(-c2ccccc2)cs1 (stereo not drawn) | -21.4% | -23.7% | -24.0 | 6.8 | -1.0% | 0.8%
C/C(=N\Nc1ccc(S(=O)(=O)N2CCOCC2)cc1[N+](=O)[O-])C(C)C | · | · | · | -10.6 | 17.8µM* | 9.1%
O=C(OCc1nnc(-c2ccccc2)o1)c1cc(=O)c2ccccc2o1 | -2.8% | -9.3% | ? | -0.7 | 9.4% | 0.6%
COc1ccccc1CNc1nc(-c2cccnc2)nc2ccccc12 | · | · | · | · | ? | -9.1%
O=C1S/C(=C/c2ccc(N3CCOCC3)o2)C(=O)N1Cc1ccc(F)cc1 | ? | -7.5% | 35.9 | 5.3 | 2.24µM* | -6.1%
CC1CCCCN1C(=O)/C=C/c1ccccc1[N+](=O)[O-] (stereo not drawn) | · | · | · | 5.7 | -1.1% | 2.0%
Cc1ccc(NCc2nnc(SCC(=O)c3ccccc3)n2Cc2ccco2)c(C)c1 | -21.5% | -20.8% | ? | -29.8 | 10µM* | 2.7%
NC(=O)C1(N2CCCCC2)CCN(CC(=O)Nc2ccccc2-c2ccccc2)CC1 | -7.7% | -1.4% | ? | -7.7 | 3.98µM* | 2.1%
COc1ccc(C(=O)NC(=S)NNC(=O)c2cnccn2)cc1 | -1.2% | ? | 29.6 | 2.2 | 17.8µM* | -1.2%
Cc1cnc(C(=O)N2CCCC(C(=O)c3ccc(C(C)(C)C)cc3)C2)cn1 (stereo not drawn) | · | · | · | -3.0 | 12.6µM* | 0.4%
Nc1c(Cl)cc(Cl)cc1Cl | -0.5% | -9.6% | · | · | -2.8% | 4.5%
CCn1c(SCc2ccc(Cl)cc2)nc2nc3c(cc2c1=O)CCCC3 | -3.9% | -24.8% | 0.7 | 2.4 | 12.6µM* | -4.1%
Brc1ccc(N/N=C(/N=Nc2nn[nH]n2)c2ccccc2)cc1 | · | · | · | -7.5 | 14.1µM* | -2.7%
O=c1c2cc(NC(=S)NCCN3CCCCCC3)ccc2nc2n1CCCCC2 | · | · | · | 0.5 | 20µM* | 8.3%
CNc1cc(N2CCN(S(=O)(=O)N(C)C)CC2)ccc1[N+](=O)[O-] | · | · | · | -1.1 | -10.7% | -2.7%
COC(=O)[C@H](Cc1ccccc1)NC(=O)[C@]1(C)C[C@H]1[C@H](NC(=O)OCc1ccccc1)c1ccccc1 | -2.2% | -16.7% | · | -11.5 | ? | -8.5%
COc1ccccc1CNc1cc(-c2ccccc2C(F)(F)F)ncn1 | · | · | · | · | 1.6% | -5.7%
O=C(CNc1cccc([N+](=O)[O-])c1)N/N=C/c1ccc([N+](=O)[O-])o1 | · | · | · | 3.5 | 2µM* | -5.6%
CCOC(=O)C1(C(=O)O)NC(=O)CC1c1ccccc1 (stereo not drawn) | 1.3% | -8.3% | -95.2* | 6.2 | -8.3% | 3.6%
COC(=O)c1ccc(N2CCN(C(C)=O)CC2)c(NC(=O)COc2ccccc2C)c1 | · | · | · | -6.7 | 7.94µM* | -6.0%
Cc1ccc(S(=O)(=O)c2ccc(C)cc2)cc1 | 5.2% | -18.9% | 6.6 | 6.8 | 13.4% | 2.3%
CCOc1cc(C)c(Cl)cc1S(=O)(=O)NCc1ccco1 | -1.5% | -12.5% | 51.7 | 1.2 | 0.3% | -5.5%
Cc1ccc(NC(=S)NCC23C=CC(O2)C2C(=O)N(c4ccc(C)cc4)C(=O)C23)cc1 (stereo not drawn) | -20.7% | ? | -18.3 | -6.2 | 1.26µM* | 10.4%
COc1ccccc1N1CCN(C(=O)CCn2c(=O)[nH]c3ccccc3c2=O)CC1 | 8.0% | -5.9% | -107.0* | 4.3 | 11.1% | 2.7%
SMILES | 12-hLO inh | HPGD inh | PNC inhibitor | GLA inh pH 4.5 | ALDH1A1 inh | aGal spleen mod
O=C(O)CCCC(=O)Nc1ccc(C(=O)N2CCCCC2)c(Cl)c1 | 3.2% | 0.447µM* | ? | -1.5 | -2.5% | 0.6%
CC1C/C(=C/c2cccn2C)C(=O)/C(=C/c2cccn2C)C1 (stereo not drawn) | -25.8% | -22.8% | -7.9 | -14.1 | 3.55µM* | -2.5%
Cc1[nH]c(=S)c(C#N)c(-c2ccco2)c1C(=O)N(C)C | · | · | · | 2.6 | 28.2µM* | 4.4%
O=S(=O)(c1ccc(Cl)cc1)N(CCCN1CCOCC1)Cc1cccs1 | · | · | · | -1.8 | 12.6µM* | 5.1%
CCOCCCNC(=O)c1ccccc1Br | -0.9% | 10µM* | -22.5 | 0.6 | 8.6% | -2.0%
CCOC(=O)/C(C)=N/NC(C)=O | · | -3.5% | · | 0.4 | -0.7% | 9.7%
CC(=O)Oc1ccc(/C=C2/CCc3ccccc3C2=O)cc1 | · | · | · | -0.5 | ? | -1.3%
CC/C=C1/OC(=O)c2ccccc21 | 0.8% | -7.4% | · | · | ? | 4.8%
Cc1ccc2nc(-c3cccnc3)cc(C(=O)Nc3ccc(F)cc3C)c2c1 | · | · | · | 7.1 | 9.3% | -1.7%
N#C/C(=C\c1ccc(OC(=O)c2ccc(Cl)s2)cc1)c1nc2ccccc2[nH]1 | 1.1% | -19.1% | 70.2 | 0.8 | 4.6% | 4.0%
N#C/C(=C\c1cccc(OC(=O)c2cccs2)c1)C(N)=O | -2.6% | 25.1µM* | ? | 1.2 | -5.5% | 2.5%
COc1ccc(/C=C2\N=C(C)OC2=O)cc1[N+](=O)[O-] | · | · | · | -1.6 | 17.8µM* | -12.4%
O=C(CNc1ccccc1)N/N=C/c1ccc([N+](=O)[O-])cc1 | -0.2% | -2.2% | 67.7 | -1.8 | 3.55µM* | -0.4%
C[C@]12C[C@@](C)(C=C1/C=C/c1ccccc1)C(=O)C[C@H]2c1ccccc1 | 0.1% | -3.7% | · | 1.2 | 6.0% | -0.5%
COc1cc(/C=N/S(=O)(=O)CCc2ccccc2)ccc1O | -1.2% | -11.7% | 57.6 | -1.0 | 28.2µM* | -1.5%
CCCCCCCCCCC(C)=O | · | · | · | · | · | -13.1%
Cc1[nH]n(-c2ncc(-c3ccccc3)s2)c(=O)c1C(c1ccc(Cl)cc1)C(C#N)C#N (stereo not drawn) | -2.9% | 25.1µM* | 12.0 | 0.4 | 28.2µM* | 4.0%

Compound activity as filed in PubChem BioAssay.
